Screening data: PubChem BioAssay, National Center for Advancing Translational Sciences (NCATS)
Sampled rows, rich in hits. Any-hit rate of the full collection: about 7.3%.
HCV inhibitor: qHTS Assay for Inhibitors of Hepatitis C Virus (HCV); Huh7.5.1 HCVcc-Cre infection, luciferase reporter, 44 h; Potency, µM (top dose mostly 41.8 µM), for the others: top-dose activity change, negative = inhibition, hits mostly inhibitors; 340,000 compounds, 3.4% hits; active = well fitted inhibition curve with a large enough effect; inconclusive = small, poorly fitted or top-dose-only effect, or another doubt; inactive = no such curve, though single readings can be large or run the other way; also: potency is read from the fitted curve at half-maximal effect
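A cell-based infection assay in which seeded cells (1,000 per well) receive test compound after 4 h, are inoculated with HCVcc-Cre at approximately 0.5 moi, and are incubated 44 h before luminescence detection.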
Vaccinia mCherry: qHTS for Stage-Specific Inhibitors of Vaccinia Orthopoxvirus: mCherry Reporter Primary qHTS | Vaccinia virus mCherry reporter infection, fluorescence | Potency, µM (series often up to 36.5 µM), inactives show top-dose activity change, negative = inhibition, most hits filed as inhibitors | 310,000 compounds, 0.63% hits; calls by dose curve; tested in A549 cells; also: potency is read from the fitted curve at half-maximal effect; nearly all actives have a fitted effect of over 35% in size
HCMV inh: qHTS Assay for inhibitors of the human cytomegalovirus (HCMV). HFF cells, HCMV-luciferase reporter, 72 h; hits give low values. activity change, negative = inhibition, % at 57.5 µM. 410,000 compounds, 4.5% hits; in the data active = activity change below about -60%; inconclusive = no clear call, values can overlap the other calls; inactive = above about -39%
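Cell-based, HFFs, 1000 cells/well, 16 h 37C; cpds in DMSO + HCMV-luc, MOI 1 PFU/cell; 72 h 37C; OneGlo luminescence after 5 min RT; norm. to buffer vs Salinomycin 10uM.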
FMDV inh: High Throughput Screening for Foot and Mouth Disease Virus Antivirals | 410,000 compounds, 1.2% hits | FMDV antiviral cell-based qHTS | Potency, µM (titrated, usually from 57.9 µM), for inactives: at the highest dose activity change, negative = inhibition, hits mostly inhibitors | AID 1159524, 2015; calls by dose curve; tested in HEK293T cells; also: read-out not given here; potency is read from the fitted curve at half-maximal effect; nearly all actives have a fitted effect of over 45% in size
VACV Venus inh: qHTS for Stage-Specific Inhibitors of Vaccinia Orthopoxvirus: Venus Reporter Primary qHTS. Vaccinia virus Venus reporter expression, fluorescence. Potency, µM (titrated, usually from 36.5 µM), without a hit: top-dose activity change, negative = inhibition, most hits filed as inhibitors. 330,000 compounds, 0.46% hits. AID 720580, 2013; calls by dose curve; tested in A549 cells; also: potency is read from the fitted curve at half-maximal effect; nearly all actives have a fitted effect of over 30% in size
* = called active by the depositor; i = inactive; ? = inconclusive; / = no result given; ! = repeats disagree; [ ] = another dose, or the depositor's remark. % is scaled to controls: 0 for no effect and ±100 for the full control effect.

SMILES	HCV inhibitor	Vaccinia mCherry	HCMV inh	FMDV inh	VACV Venus inh
C=C1C(=O)O[C@@H]2C[C@@H](C)[C@@H]3C=CC(=O)[C@@]3(C)[C@@H](OC(=O)CC(=O)O[C@H]3[C@@H]4C(=C)C(=O)O[C@@H]4C[C@@H](C)[C@@H]4C=CC(=O)[C@]43C)[C@H]12	1.12µM*	?	-98.0*	?	2.51µM*
Clc1ccccc1-c1ccc2ncnc(NCCN3CCOCC3)c2c1	/	/	/	0.0%	/
CCOC(=O)c1ccc(N2C(=O)c3n[nH]c(-c4cccs4)c3C2c2cccc(O)c2)cc1 (stereo unspecified)	/	-18.7%	-2.8	35.5µM*	-13.6%
O=C(NCCCN1CCN(c2ccccc2F)CC1)C1CCN(S(=O)(=O)c2cccs2)CC1	-21.0%	/	-68.3*	?	/
Cc1oc(-c2cccc(Cl)c2)nc1CN1CCC(C(=O)NCCc2ccc(Cl)cc2)CC1	/	-20.1%	9.2	-4.1%	-11.4%
Cc1ccc(-c2nc(CS(=O)CC(=O)NCCN(CC(C)C)CC(C)C)c(C)o2)cc1 (stereo unspecified)	11.2µM*!	/	8.8	-16.1%	/
CCOC(=O)Cc1csc(NC(=O)c2ccc(S(=O)(=O)N3CCOCC3)cc2)n1	?	-3.8%	10.8	-19.8%	-11.4%
CCOC(=O)c1c(NC(=S)N2CCN(C)CC2)sc(C)c1-c1ccccc1	-7.3%	-10.6%	?	-7.6%	-8.6%
Cc1noc(C)c1S(=O)(=O)N(CC(=O)NCc1ccccc1Cl)c1ccc(C(C)C)cc1	/	-9.8%	-62.0*	-22.8%	?
CC(C)(C)c1ccc(Oc2ccc(N)cn2)cc1	3.98µM*	/	-71.7*	?	/
O=C(N/N=C/c1cccs1)c1ccc(NC(=O)c2ccccc2Cl)cc1	-21.4%	i	-65.5*	-13.3%	-16.9%
NC(c1csc(Nc2cnccn2)n1)C1CCCCC1 (stereo unspecified)	/	-21.1%	-68.4*	0.0%	-10.6%
Cc1cc2[nH]c3ccccc3c2c(C)n1	?	-2.2%	-98.0*	-26.5%	-28.7%
Nc1nnc(CCS(=O)(=O)c2cc(Cl)ccc2Cl)s1	17.8%	-0.7%[1.46 µM]	-6.5	-9.0%	-5.8%
COC(C(=O)C(O)C(C)O)C1Cc2cc3cc(OC4CC(OC5CC(O)C(O)C(C)O5)C(O)C(C)O4)c(C)c(O)c3c(O)c2C(=O)C1OC1CC(OC2CC(OC3CC(C)(O)C(O)C(C)O3)C(O)C(C)O2)C(O)C(C)O1 (stereo unspecified)	/	0.282µM*	/	/	0.282µM*
CC(C)COc1ccc(C(=O)N2CCCCC2CCN2CCCCC2)cc1 (stereo unspecified)	/	-27.7%	-18.3	-5.6%	-20.2%
N#C/C(=C\c1ccc(Oc2ccc(C(F)(F)F)cc2[N+](=O)[O-])cc1)c1nc2ccccc2[nH]1	-12.0%	/	-32.7	25.1µM*	-15.8%
CCN(CC)S(=O)(=O)c1nnc(NC(=O)COc2ccc(Cl)cc2)s1	/	-4.7%	0.1	-7.1%	-3.3%
COc1ccc(C2NCCc3c2[nH]c2ccccc32)cc1COc1ccc(F)cc1 (stereo unspecified)	10µM*	/	-98.3*	?	/
Cc1noc(C)c1-c1nccc(NCc2cccnc2)n1	/	-14.9%	/	-6.8%	-17.0%
CCc1ccccc1NC(=O)Cn1c(=O)nc(-c2ccccc2)c2ccccc21	/	-10.8%	41.2	4.0%	-2.3%
COc1ccc(N2CCN(c3nc4c(c(=O)n(C)c(=O)n4C)n3Cc3ccccc3)CC2)cc1	11.2µM*	-15.1%[1.46 µM]	3.8	-27.5%	?
Cc1ccc(S(=O)(=O)N2CCN(c3nc(-c4cscn4)nc4ccccc34)CC2)cc1	/	-24.6%	/	/	-22.8%
COc1cc(OC)c2c(-c3ccccc3)cc(=O)oc2c1C(CCN1CCCCC1)c1ccc(N(C)C)cc1 (stereo unspecified)	-8.9%	?	/	-9.6%	?
COc1cc(Br)c(/C=C/c2ccc3cccc(O)c3n2)cc1OC	10µM*	/	-86.7*	14.2%	/
SMILES	HCV inhibitor	Vaccinia mCherry	HCMV inh	FMDV inh	VACV Venus inh
Cc1cn2c(=O)cc(COc3ccccc3NC(=O)c3ccccc3C)nc2s1	/	-7.4%	-10.6	-26.5%	1.5%
CCOC(=O)N1CCC(NC(=O)c2ccc3c(c2)N=C(CC)c2cc(C)ccc2S3)CC1	3.16µM*	-25.7%	0.0	?	-25.7%
COc1ccc(C2N(C(=O)c3ccccc3)CCN2C(=O)c2ccc(C)cc2)cc1 (stereo unspecified)	25.0%	i	-7.6	/	-7.3%
CN1CCN(c2ccc([N+](=O)[O-])c(-n3nc(-c4ccccc4)c4ccccc4c3=O)c2)CC1	4.47µM*	?	-2.3	-3.0%	?
Cc1ccc(CNC(=O)C2CC3Cn4c(nc5cc6ccccc6cc54)C3N2C)o1 (stereo unspecified)	-17.0%[8.37 µM]	i	-100.6*	-16.5%	-15.1%
COc1ccc(-c2nnn3c2nc(NCCc2ccc(OC)c(OC)c2)c2ccccc23)cc1	/	-11.2%	46.4	?	-10.3%
COc1ccc(Nc2ncnc3scc(-c4ccc(F)cc4)c23)cc1	/	-14.2%	-34.6	?	-0.7%
Cc1cccc(N2CCN(C(c3ccc(F)cc3)c3nnc(-c4ccccc4)o3)CC2)c1C (stereo unspecified)	/	-4.8%	4.1	-27.4%	-12.8%
COc1cc(-c2nc3cnccn3c2Nc2ccc(C)cc2)ccc1O	?	?	84.3	-15.8%	-16.3%
CCc1ccccc1NC(=O)c1ccc(F)c(S(=O)(=O)N2CCN(c3ccccc3OC)CC2)c1	/	-23.5%	-62.4*	?	-27.8%
COc1cccc(NC(=O)NC2CCCc3ccccc32)c1 (stereo unspecified)	?	i	-66.8*	5.8%	-17.4%
O=C(Cc1sc(-c2ccccc2Cl)nc1-c1ccccc1)Nc1ccc(F)cc1	7.94µM*	/	-60.2*	-6.6%	2.3%
CCOc1ccc(OCC)c(NS(=O)(=O)c2cc(Br)cc3c2N(C(C)=O)C(C)C3)c1 (stereo unspecified)	/	-14.6%	-13.0	49.9%	-4.0%
CC(=O)Nc1ccc(C(=O)NNC(=O)c2cccs2)cc1	11.5%	i	-66.7*	9.4%	-6.8%
O=S1(=O)CCOC[C@H](c2ccccc2)N1Cc1ccc(F)cc1	/	-25.6%	/	/	-21.1%
CCOc1cc(C(Nc2cc(C)ccn2)c2ccc3cccnc3c2O)ccc1OC (stereo unspecified)	/	i[7.34 µM]	-96.6*	-18.3%	-8.6%[7.34 µM]
Cc1ccc(C)c2[nH]c(=O)c(CN(CC3CCCO3)C(=S)NCc3ccco3)cc12 (stereo unspecified)	?	-4.1%	0.0	6.8%	-20.7%
CCOC(=O)Cn1c(S(=O)(=O)Cc2ccccc2Cl)nc(-c2ccccc2)c1-c1ccccc1	8.3%	/	-32.4	1.2%	/
COc1ccc2c(c1)CCc1cnc(-n3ncc(C(=O)NCCCN4CCOCC4)c3C)nc1-2	/	?	/	-3.9%	-20.7%
CCOc1ccccc1C(=O)NC1CCN(Cc2ccccc2)CC1	-19.2%	-3.2%	-32.3	-5.0%	-10.1%
CCCc1cc(C(=O)Nc2ccc(C(=O)c3ccc(F)cc3)cc2)n(C)n1	10µM*	/	/	?	/
CCOC(=O)CCCCCC(=O)Nc1ccc2c(c1)C(=O)N([C@H](C)CO)C[C@@H](C)[C@@H](CN(C)S(=O)(=O)c1ccc(C)cc1)OCCCC[C@H](C)O2	/	/	12.5	/	/
CC(C)CCn1c(SCC(=O)c2ccccc2)nc2c1c(=O)[nH]c(=O)n2C	-27.6%	-5.7%	-7.2	5.5%	4.5%
